Measurements taken from the antibiotic and cytotoxicity screens of Wong et al. (2023).
In all, about 39,000 compounds went through this assay and about 3,300 (8.5%) were called active. The list comes from a sample in which actives are over-represented; it also holds similar structures and randomly drawn compounds.

tested on: HepG2; experiment: cytotoxicity call (relative viability < 0.9); conditions: 10 µM

| SMILES | cytotoxicity call |
| --- | --- |
| O=C1O[C@H]2CN[C@@H]1C2 | inactive |
| CC[C@@H](N)[C@@H](O)c1ccc(O)c(O)c1 | inactive |
| Cl.NCC(=O)c1ccccc1 | inactive |
| CC(C)c1ccc2c(c1)[C@H](O)[C@H](N)CCO2 | inactive |
| CC12CCC3C(CC=C4CC(O)CCC43C)C1CCC2=O (stereo not drawn) | inactive |
| CCN1C[C@]23CNC[C@@H](C[C@H]2S1(=O)=O)O3 | inactive |
| CC[C@@H]1/C=C/C=C/C[C@H](C)[C@@H](O)[C@](C)(O)C(=O)[C@H](C)[C@@H](O)[C@H](C)C(=O)[C@H](C)[C@@H](O)[C@H](C)/C=C/C(=O)O[C@H]2[C@@H](C)[C@@H](CC1)O[C@@]1(CC[C@@H](C)[C@@H](C[C@H](C)O)O1)[C@@H]2C | inactive |
| N#CCCN.O=C(O)C=CC(=O)O | inactive |
| CC=C(C)C(=O)OC1CCC2(C)C3CCC4C5(O)CC(O)C6(O)C(CN7CC(C)CCC7C6(C)O)C5(O)CC42OC13O.Cl (stereo not drawn) | inactive |
| Cc1cc([N+](=O)[O-])cnc1N1CCNCC1 | inactive |
| CN1CCO[C@H]2CN(c3ncccn3)C[C@@H]21 | inactive |
| O=C(NCc1ccccn1)[C@]12CNC[C@H]1COC2 | inactive |
| CN1CCN(CC2CC2)C(=O)C12CCNCC2 | inactive |
| O=C(O)[C@H]1N[C@H]2CC[C@@H]1C2 | inactive |
| CCCCCCCCCCCCCCCC[n+]1ccccc1 | active |
| CN1[C@@H]2CC[C@H]1C[C@H](O)C2 | inactive |
| COc1ccc(OC(=O)N(C)C[C@H]2OCc3ccccc3-c3c(n(C)c4ccccc34)C(=O)N([C@H](C)CO)C[C@H]2C)cc1 | inactive |
| C1CC2(CCN1)OCCO2 | inactive |
| CC1=C2CCC3C4CCC(=O)C4(C)CCC3C2(C)CCC1=O (stereo not drawn) | inactive |
| C[C@@H]1CN([C@H](C)CO)C(=O)CCCn2cc(nn2)CO[C@@H]1CN(C)C(=O)Oc1ccc2ccccc2c1 | inactive |
| CC(C)C[C@@H]1C(=O)N2CCC[C@@H]2[C@]2(O)O[C@@](NC(=O)[C@@H]3C=C4c5cccc6[nH]c(Br)c(c56)C[C@@H]4N(C)C3)(C(C)C)C(=O)N12 | inactive |
| Cc1cc(C(=O)N2CC[C@H]3[C@@H]2CCN3C)no1 | inactive |
| CCN1CCN(c2nc(=O)cc(C)[nH]2)CC1 | inactive |
| O=C([O-])CCCO.[Na+] | inactive |

| SMILES | cytotoxicity call |
| --- | --- |
| O=c1ccc(=O)[nH][nH]1 | inactive |
| N#Cc1c(Cl)c(Cl)c(Cl)c(C#N)c1Cl | active |
| CN1C(=O)NC(=O)/C(=C\C=C\c2ccco2)C1=O | inactive |
| CC1CCC2C(C)C(=O)OC3OC4(C)CCC1C32OO4 (stereo not drawn) | inactive |
| C[C@@H](N)C(=O)N[C@@H](CO)C(=O)N[C@H](C(=O)N[C@H](C(=O)N[C@H](C(=O)N[C@@H](CC(N)=O)C(=O)N[C@@H](Cc1ccc(O)cc1)C(=O)N[C@H](C(N)=O)[C@@H](C)O)[C@@H](C)O)[C@@H](C)O)[C@@H](C)O | inactive |
| Cc1nc2c(=O)n(C)c(=O)nc-2n(C)n1 | active |
| Cc1nccc2c1[nH]c1cc(O)ccc12 [listing 1 of 2 here] | inactive |
| [N-]=[N+]=Nc1ccc2[nH]ccc2c1 | inactive |
| CC1(C)C(O)CC(O)C2(C)C1CC(=O)C1(C)C2CCC2(C)C(c3ccoc3)OC(=O)C3OC321 (stereo not drawn) | inactive |
| CN[C@H]1C[C@@H](N)[C@H](O)[C@@H](O[C@@H]2O[C@H](CO)[C@H](O)[C@@H]3O[C@@]4(O[C@H]23)O[C@H]([C@@H](N)CO)[C@H](O)[C@H](O)[C@H]4O)[C@@H]1O | inactive |
| CN(C)[C@@H](CN)c1cn(C)c2ccccc12 | inactive |
| CC(C)C[C@@H]1NC[C@@H]2CCCN2C1=O | inactive |
| COC(=O)C1=CCCN(C)C1 | inactive |
| CC(C)[C@H]1CNC(=O)C1 | inactive |
| COC1C(O)C(C)OC(OC2CCC3(C=O)C(CCC4C3CCC3(C)C(C5=CC(=O)OC5)CCC43O)C2)C1O (stereo not drawn) | active |
| C=CC1CN2CCC1CC2C(OC(=O)OCC)c1ccnc2ccc(OC)cc12 (stereo not drawn) | inactive |
| C#CC1(O)C=CC2C3CCC4=CC(=O)CCC4C3CCC21CC (stereo not drawn) | inactive |
| CC(CCc1ccccc1)NC(C)C(O)c1ccc(O)cc1.Cl (stereo not drawn) | inactive |
| OCc1ccco1 | inactive |
| CC[C@H]1/C=C/C=C/C[C@@H](C)[C@H](O)[C@@](C)(O)C(=O)[C@@H](C)[C@H](O)[C@@H](C)C(=O)[C@@H](C)[C@H](O)[C@@H](C)/C=C/C(=O)O[C@@H]2[C@H](C)[C@H](CC1)O[C@]1(CC[C@H](C)[C@H](C[C@@H](C)O)O1)[C@H]2C | inactive |
| Clc1nc(N2CCNCC2)c2[nH]cnc2n1 | inactive |
| O[C@@H]1[C@@H]2C[C@H]3[C@H]1N[C@@H]1C[C@@H]2[C@@H]3[C@H]1O | inactive |
| CN(C)[C@@H]1C(=O)[C@H](C(N)=O)C(=O)[C@@]2(O)C(=O)[C@@H]3C(=O)c4c(O)cccc4[C@@](C)(O)[C@H]3C[C@@H]12 | inactive |
| CC12C=CC(=O)C=C1CCC1C2CCC2(C)C(=O)CCC12 (stereo not drawn) | inactive |

| SMILES | cytotoxicity call |
| --- | --- |
| COC1C(O)C(C)OC(OC2CCC3(C)C4CCC5(C)C(C6=CC(=O)OC6)CCC5(O)C4CCC3(O)C2)C1O (stereo not drawn) | inactive |
| COC(=O)[C@H]1CNCCN1c1ccccc1 | inactive |
| CC(COc1ccc(Oc2ccccc2)cc1)Oc1ccccn1 (stereo not drawn) | inactive |
| Cl.NCCc1cc(O)c(O)cc1O | inactive |
| O=C1C[C@H](c2ccccc2)[C@@H]2CNCCN12 | inactive |
| O=C1CNC[C@@H]2c3cccc(F)c3CCN12 | inactive |
| CNC(=O)Oc1ccc2c(c1)C1(C)CCN(C)C1N2C.O=C(O)c1ccccc1O (stereo not drawn) | active |
| Br.CN1C2CC(OC(=O)C(CO)c3ccccc3)CC1C(O)C2 (racemic) | inactive |
| Cc1ccc(N=CN(C)C=Nc2ccc(C)cc2C)c(C)c1 | inactive |
| CC1=NCCc2c1[nH]c1cc(O)ccc21.Cl.O.O | active |
| Nc1ncnc2c1ncn2CCOCP(=O)(O)O | inactive |
| O=[N+]([O-])c1c(NCCO)ccc2nonc12 | inactive |
| C/C=C(\C)C(=O)O[C@H]1C[C@@H](OC(C)=O)[C@@]2(C(=O)OC)CO[C@H]3[C@@H](O)[C@@](C)([C@]45O[C@@]4(C)[C@H]4C[C@@H]5O[C@H]5OC=C[C@@]54O)[C@H]4[C@]1(CO[C@]4(O)C(=O)OC)[C@@H]32 | inactive |
| CC[C@@H](C)C(=O)O[C@H]1[C@H](O)[C@H]2[C@@H](CN3C[C@@H](C)CC[C@@H]3[C@@]2(C)O)[C@H]2C[C@]34O[C@]5(O)[C@@H](OC(=O)[C@@](C)(O)CC)CC[C@@]3(C)[C@@H]5[C@@H](OC(C)=O)[C@@H](OC(C)=O)[C@@H]4[C@@]21O | inactive |
| CC(C)c1cccc(C(C)C)c1O | active |
| CN1C[C@H]2CN(Cc3nccn3C)C[C@H]2C1=O | inactive |
| CC1OC(OC2C=C3CCC4C(CCC5(C)C(c6ccc(=O)oc6)CCC45O)C3(C)CC2)C(O)C(O)C1O (stereo not drawn) | active |
| Cl.N=C(N)NN | inactive |
| C[C@@H]1CCC(=O)O1 | inactive |
| O[C@H]1[C@H](O)[C@@H](O)CO[C@H]1NCCc1ccccc1 | inactive |
| [N-]=[N+]=Nc1ccccc1C[C@]1(C(N)=O)N=C(c2ccc(OCCCO)cc2)O[C@H]1c1ccccc1N=[N+]=[N-] | inactive |
| COP(=S)(OC)Oc1ccc([N+](=O)[O-])cc1 | inactive |
| CCCC12CNCC(C)(CNC1)C2=O | inactive |
| NCCc1nc2ccccc2[nH]1 | inactive |

| SMILES | cytotoxicity call |
| --- | --- |
| CN(C)C(=O)Oc1cccc([N+](C)(C)C)c1.[Br-] | inactive |
| c1ccc2sc(C3(N4CCCC4)CCCCC3)cc2c1 | inactive |
| CNCc1cccnc1 | active |
| C#CC(C)(O)CC (stereo not drawn) | inactive |
| CC1=C2C3OC(=O)C(C)C3CCC2(C)C=CC1=O (stereo not drawn) | inactive |
| NCC[C@H](NC(=O)[C@@H](N)CCCNC(N)=N[N+](=O)[O-])C(N)=O.O=CC(F)(F)F | inactive |
| NCCc1c[nH]c2ccc(OCC(=O)O)cc12 | inactive |
| CC[C@@H](C)NC=C1C(=O)NC(=O)NC1=O | inactive |
| CC1(C)C(=O)C=CC2(C)C1CC(O)C1(C)C2CCC2(C)C(c3ccoc3)OC(=O)C3OC321 (stereo not drawn) | active |
| OCCN1CC2(CCN(c3nccs3)C2)C1 | inactive |
| CCCCOC(=O)c1ccccc1C(=O)OCCCC | active |
| CNCC(=O)c1ccc(O)c(O)c1 | inactive |
| CC(C)(C)[C@H]1CC[C@@]2(CC1)C[C@@H](C[Si](C)(C)C)OO2 | inactive |
| COc1ccc2[nH]cc(CCN)c2c1 | inactive |
| O[C@H]1[C@H]2[C@H](O)CCCN2C[C@H]1O | inactive |
| O=c1cccc2n1C[C@@H]1CNC[C@H]2C1 | inactive |
| Cc1nccc2c1[nH]c1cc(O)ccc12 [listing 2 of 2 here] | active |
| COc1ccc(C(=O)O[C@H]2CC[C@@]3(C)[C@@H]4CC[C@H]5[C@]6(O)C[C@H](O)[C@@]7(O)[C@@H](CN8C[C@@H](C)CC[C@H]8[C@@]7(C)O)[C@]6(O)C[C@@]53O[C@]24O)cc1OC | inactive |
| C1CO[C@H]2[C@@H](C1)CNC[C@H]2N1CCOCC1 | inactive |
| O=c1[nH]c2cc(N3CCNCC3)ccc2o1 | active |
| CCOCC(=O)N1C[C@H]2CNC[C@H]2C1 | inactive |
| C[C@@H](O)CN1C[C@H]2C[C@@H](C1)c1cccc(=O)n1C2 | inactive |
| Clc1cc2c(cc1Cl)Oc1cc(Cl)c(Cl)cc1O2 | inactive |
| Cl.Clc1ccc(C(OCCN2CCCCC2)c2ccccc2)cc1 (stereo not drawn) | active |

| SMILES | cytotoxicity call |
| --- | --- |
| [O-][n+]1ccccc1[S][Zn][S]c1cccc[n+]1[O-] | active |
| C[C@@H](CN)CC(=O)O | inactive |
| CC1OC(OC2CCC3(C=O)C4CCC5(C)C(C6=CC(=O)OC6)CCC5(O)C4CCC3(O)C2)C(O)C(O)C1O (stereo not drawn) | active |
| CC(=O)O[C@@]12CO[C@@H]1C[C@H](O)[C@@]1(C)C(=O)[C@H](O)C3=C(C)[C@@H](OC(=O)[C@H](O)[C@@H](NC(=O)c4ccccc4)c4ccccc4)C[C@](O)([C@@H](OC(=O)c4ccccc4)[C@H]21)C3(C)C | active |
| O=C(NC(=O)c1c(F)cccc1F)Nc1cc(Cl)c(OC(F)(F)C(F)C(F)(F)F)cc1Cl (stereo not drawn) | active |
| Cc1nccc2c1[nH]c1ccccc12 [listing 1 of 2 here] | active |
| Cc1nccc2c1[nH]c1ccccc12 [listing 2 of 2 here] | inactive |
| O=C1CC(=O)N(Cc2ccccc2)C(=O)N1 | inactive |
| CCC1(O)CC(O)c2c(cc3c(c2O)C(=O)c2c(O)ccc(O)c2C3=O)C1C(=O)OC (stereo not drawn) | inactive |
| COc1ccc2c(c1)[nH]c1c(C)nccc12 | active |
| COc1ccc(OC(=O)N(C)C[C@H]2OCc3ccccc3-c3c(n(C)c4ccccc34)C(=O)N([C@@H](C)CO)C[C@H]2C)cc1 | inactive |
| NCCc1cccc2ccccc12 | inactive |
| O=C(O)c1cc(Cl)ccc1Cl | inactive |
| CC(C)C12OC1C1OC13C1(C)CCC4=C(COC4=O)C1CC1OC13C2O (stereo not drawn) | active |
| O=C1NCc2cnnn2-c2ccccc21 | inactive |
| C=CCOC(=O)[C@@H]1[C@@H](C(=O)OC)N(C)[C@@H](c2ccccc2)[C@]12C(=O)Nc1ccc(I)cc12 | inactive |
| COCCCNC(=O)[C@@]1(Cc2ccccc2CN=[N+]=[N-])N=C(c2ccc(OCCCO)cc2)O[C@H]1c1ccccc1CN=[N+]=[N-] | active |
| O=C1NCC2(CNC2)O1 | inactive |
| Cc1ccc(OC(=O)N(C)C[C@H]2OCc3ccccc3-c3c(n(C)c4ccccc34)C(=O)N([C@@H](C)CO)C[C@H]2C)cc1 | inactive |
| N[C@H]1CNC(=O)C1 | inactive |
| C[C@@H]1CN([C@@H](C)CO)C(=O)c2c(c3ccccc3n2C)-c2ccccc2CO[C@@H]1CN(C)C(=O)Oc1ccccc1 | inactive |
| CC(C)(C)CC(=O)N1C[C@H]2C[C@@H]1CN2 | inactive |
